Screening results from PubChem.
Shown are actives, neighbours in structure and some others; about 2.4% of the full set was active somewhere.
C diff HTS – C. difficile growth inhibition; AID 1259249; 0.25% of 86,000 active; growth activity, negative = inhibition, % at 16 µg/mL (by protocol); Clostridium difficile clinical isolate growth, OD600, 24 h; stronger effect = lower value;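 active = mean growth activity at or below -80% and every replicate also at or below -80%; inconclusive = mean at or below -80% but some replicate above -80%; inactive = mean growth activity above -80%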;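 note: 0% = DMSO wells and -100% = levofloxacin 16 µg/mL wells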
Pf Dd2 growth – P. falciparum Dd2 growth inhibition | AID 1159554 | SYBR Green, 72 h; stronger effect = lower value | activity change, % at 10 µM | 2.3% of 94,000 active; in the data active = activity change below about -80%; inconclusive = no clear call, values can overlap the other calls
Active calls of the source: *; ? = inconclusive; · = no result given.

SMILES | C diff HTS | Pf Dd2 growth
C[C@@H]1CN([C@@H](C)CO)C(=O)c2cccc(NC(=O)CCCCCC(=O)Nc3ccccc3N)c2O[C@@H]1CN(C)Cc1ccc(Cl)c(Cl)c1 | · | -93*
C[C@@H]1CN([C@H](C)CO)C(=O)Cc2cc(NS(=O)(=O)c3cccs3)ccc2O[C@@H]1CN(C)Cc1ccc(C(=O)Nc2ccccc2N)cc1 | 8 | -86*
Cc1noc(C)c1S(=O)(=O)N(C)C[C@@H]1OCc2ccccc2-c2c(n(C)c3ccccc23)C(=O)N([C@@H](C)CO)C[C@H]1C | 10 | 17
C[C@@H]1CN([C@H](C)CO)C(=O)c2cccc(NC(=O)Nc3ccccc3)c2O[C@H]1CN(C)Cc1ccc(C(=O)Nc2ccccc2N)cc1 | -2 | -78
COCC(=O)N1C[C@@H](C)[C@H](OC)CN(C)C(=O)c2cc(NC(=O)c3ccc(F)cc3)ccc2OC[C@H]1C | 0 | 29
C[C@H]1CN([C@@H](C)CO)C(=O)c2ccccc2-c2ccccc2CO[C@@H]1CN(C)C(=O)Nc1ccccc1C(F)(F)F | 1 | -72
COc1cccc(-c2ccc([C@@H]3[C@H]4CN(C(=O)C5CCC5)CC(=O)N4[C@H]3CO)cc2)c1 | 4 | -7
COC(=O)[C@@H]1[C@@H](CO)[C@@H]2Cn3c(ccc(-c4ccccc4F)c3=O)[C@@H]2N1Cc1ccccc1 | 9 | -9
C[C@H](CO)N1C[C@H](C)[C@@H](CN(C)C(=O)Nc2cccc(Cl)c2Cl)OCc2ccccc2-c2ccccc2C1=O | 4 | -84*
O=C(C1CC1)N1C[C@H]2[C@@H](c3ccccc31)[C@@H](CO)N2C(=O)c1ccccn1 | 4 | 2
Cc1ccc(S(=O)(=O)N(C)C[C@H]2Oc3c(NC(=O)CCCCCC(=O)Nc4ccccc4N)cccc3C(=O)N([C@H](C)CO)C[C@H]2C)cc1 | -13 | -90*
O=C(Cc1ccncc1)N1C[C@@H]2N[C@H](C1)C2c1ccc(-c2cccc(F)c2)cc1 (some centres not stated) | 10 | -57
C[C@@H]1CN([C@@H](C)CO)C(=O)c2cc(NC(=O)CCCCCC(=O)Nc3ccccc3N)ccc2O[C@@H]1CN(C)CC1CCCCC1 | -4 | -63
CCC(=O)NC[C@H]1[C@@H](c2ccc(-c3ccccc3)cc2)[C@@H](CO)N1C(=O)C1CC1 | -5 | 13
C[C@@H]1CN([C@@H](C)CO)C(=O)c2cc(NC(=O)C3CCCCC3)ccc2O[C@@H](C)CCCCO[C@H]1CN(C)S(=O)(=O)c1ccc(Cl)cc1 | -4 | -83*
C[C@H]1CN([C@@H](C)CO)C(=O)c2cc(C#Cc3cccc(F)c3)cnc2O[C@@H]1CN(C)C(=O)C1CCCCC1 | · | -89*
COc1ccc(C#Cc2ccc3c(c2)[C@H]2[C@H](CCN2C(=O)c2ccncc2)[C@H](CO)N3)cc1 | 53 | -60
COc1ccccc1S(=O)(=O)N(C)C[C@@H]1Oc2cc(C#CCC(C)C)ccc2S(=O)(=O)N([C@@H](C)CO)C[C@H]1C | 8 | -89*
COc1ccc(NC(=O)Nc2ccc3c(c2)C(=O)N([C@@H](C)CO)C[C@H](C)[C@@H](CN(C)C(=O)Nc2ccc(C(F)(F)F)cc2)OCCCC[C@H](C)O3)cc1 | -7 | -82*
C[C@H](CO)N1C[C@H](C)[C@@H](CN(C)C(=O)CC2CC2)Oc2cc(C3=CCCC3)ccc2S1(=O)=O | 6 | -5
C[C@H](CO)N1C[C@H](C)[C@H](CN(C)Cc2ccc(Oc3ccccc3)cc2)Oc2cc(-c3ccncc3)ccc2S1(=O)=O | 28 | -75
COc1ccc(-c2cnc3c(c2)C(=O)N([C@H](C)CO)C[C@H](C)[C@H](CN(C)C(=O)C2CC2)O3)cc1 | 3 | 4
CCCN(C)C[C@H]1Oc2cc(C#Cc3ccncc3)ccc2S(=O)(=O)N([C@H](C)CO)C[C@H]1C | 2 | -71
COc1ccc2c3c(n(C)c2c1)[C@H](CO)N(C(=O)c1ccc(F)cc1)CC31CN(C(=O)Nc2ccc(F)cc2)C1 | 10 | -76
COc1ccc(S(=O)(=O)N(C)C[C@@H]2OCCCC[C@@H](C)Oc3ccc(NC(=O)Nc4ccc(F)cc4)cc3C(=O)N([C@@H](C)CO)C[C@H]2C)cc1 | 7 | -45
SMILES | C diff HTS | Pf Dd2 growth
C[C@H](CO)N1C[C@H](C)[C@H](CN(C)C(=O)Nc2ccccc2)Oc2ccc(N(C)C)cc2CC1=O | -1 | 11
COc1cccc(CNC(=O)C[C@@H]2C=C[C@@H](NC(C)=O)[C@@H](CO)O2)c1 | -1 | 12
COc1ccccc1C#Cc1ccc([C@H]2[C@H](C#N)N(C(=O)C3CCC3)[C@H]2CO)cc1 | -1 | -47
C[C@@H]1CN([C@@H](C)CO)C(=O)c2cc(NS(=O)(=O)c3ccc(F)cc3)ccc2O[C@@H](C)CCCCO[C@H]1CN(C)C(=O)Nc1ccccc1 | 0 | -29
CO[C@@H]1CN(C)C(=O)c2cc(NC(=O)c3cc(C)on3)ccc2OC[C@@H](C)N(S(=O)(=O)c2cccc(C)c2)C[C@H]1C | · | -50
COc1ccc2c3c([nH]c2c1)[C@@H](CO)N(C(=O)Nc1ccc(F)cc1)CC31CCN(C(=O)Cc2ccncc2)CC1 | 7 | -76
Cc1ccccc1S(=O)(=O)N1CC(=O)N2[C@H](C1)[C@@H](c1ccc(C#Cc3ccccc3)cc1)[C@@H]2CO | -1 | -82*
C[C@@H]1CN([C@@H](C)CO)S(=O)(=O)c2ccc(C#CC3CCCC3)cc2O[C@H]1CN(C)C(=O)Cc1ccncc1 | -15 | -86*
Cc1ccc(S(=O)(=O)N(C)C[C@@H]2Oc3ccc(NC(=O)CCCCCC(=O)Nc4ccccc4N)cc3C(=O)N([C@@H](C)CO)C[C@H]2C)cc1 | -3 | -60
C[C@@H]1CN([C@H](C)CO)C(=O)c2cccc(NC(=O)Nc3ccc4c(c3)OCO4)c2O[C@@H]1CN(C)Cc1ccc(C(=O)Nc2ccccc2N)cc1 | · | -91*
Cc1ccc(S(=O)(=O)N(C)C[C@@H]2Oc3ccc(NC(=O)CCCCCC(=O)Nc4ccccc4N)cc3C(=O)N([C@@H](C)CO)C[C@@H]2C)cc1 | -1 | -89*
COc1ccc2c3c([nH]c2c1)[C@H](CO)N(C(=O)C1CCCC1)CC31CCN(Cc2nccs2)CC1 | -2 | -83*
C[C@@H]1CN([C@@H](C)CO)C(=O)Cc2cc(NC(=O)Nc3ccccc3)ccc2O[C@@H]1CN(C)Cc1ccc2c(c1)OCO2 | 7 | -16
C[C@H]1CCCCO[C@@H](CN(C)C(=O)Nc2ccc(C(F)(F)F)cc2)[C@@H](C)CN([C@@H](C)CO)C(=O)c2cc(NC(=O)Cc3ccccc3)ccc2O1 | 3 | -63
COc1ccc(CN(C)C[C@@H]2OCCCC[C@H](C)Oc3ccc(NC(=O)Nc4ccc(OC)cc4)cc3C(=O)N([C@H](C)CO)C[C@@H]2C)cc1 | · | -65
COc1ccc(NC(=O)N(C)C[C@@H]2OCCCC[C@@H](C)Oc3ccc(NC(=O)CCC(F)(F)F)cc3C(=O)N([C@@H](C)CO)C[C@H]2C)cc1 | -5 | -16
COc1ccc(C#Cc2ccc([C@@H]3[C@H](CO)N4CCCCN(C(=O)Nc5cccc(F)c5)C[C@@H]34)cc2)cc1 | -85* | -84*
COc1ccc(NC(=O)N2CC[C@@H]3[C@@H](CO)N(C)c4ccc(Br)cc4[C@@H]32)cc1 | 16 | -8
CC(C)NC(=O)N(C)C[C@H]1OCCCC[C@@H](C)Oc2ccc(NC(=O)C3CCCCC3)cc2C(=O)N([C@@H](C)CO)C[C@H]1C | -1 | -57
Cc1ccc(S(=O)(=O)N(C)C[C@@H]2Oc3ccc(NC(=O)Cc4cn(C)c5ccccc45)cc3CC(=O)N([C@@H](C)CO)C[C@H]2C)cc1 | -15 | -83*
CCCC#Cc1ccc([C@@H]2[C@H](CO)N3C(=O)CN(C(=O)c4ccncc4)C[C@@H]23)cc1 | 1 | -50
C[C@@H]1CCCCO[C@H](CN(C)S(=O)(=O)c2cn(C)cn2)[C@@H](C)CN([C@@H](C)CO)C(=O)c2cc(NC(=O)CCCN(C)C)ccc2O1 | -4 | 61
COc1cccc(NC(=O)N2[C@H](CNC(C)C)[C@H](c3ccccc3)[C@@H]2CO)c1 | · | 6
